Test results: article PMC7862700, “An all-to-all approach to the identification of sequence-specific readers for epigenetic DNA modifications on cytosine”

Assays:
Assay in all cases: DAPPL (digital affinity profiling via proximity ligation, sequencing); 10 mM Tris-HCl pH 7.5, 50 mM NaCl, 1 mM DTT, 4% glycerol, room temperature, 30 min; GST-TFs on glutathione beads, 16-mer random dsDNA library, 0.1% formaldehyde crosslink after washing; high values mean tight binding
Details in all cases: protein: recombinant; tags: N-terminal GST; dsDNA, one strand shown
FLI1 = molecular target: T1, FLI1 (Homo sapiens, UniProt Q01543 1-452)
T1 sequence: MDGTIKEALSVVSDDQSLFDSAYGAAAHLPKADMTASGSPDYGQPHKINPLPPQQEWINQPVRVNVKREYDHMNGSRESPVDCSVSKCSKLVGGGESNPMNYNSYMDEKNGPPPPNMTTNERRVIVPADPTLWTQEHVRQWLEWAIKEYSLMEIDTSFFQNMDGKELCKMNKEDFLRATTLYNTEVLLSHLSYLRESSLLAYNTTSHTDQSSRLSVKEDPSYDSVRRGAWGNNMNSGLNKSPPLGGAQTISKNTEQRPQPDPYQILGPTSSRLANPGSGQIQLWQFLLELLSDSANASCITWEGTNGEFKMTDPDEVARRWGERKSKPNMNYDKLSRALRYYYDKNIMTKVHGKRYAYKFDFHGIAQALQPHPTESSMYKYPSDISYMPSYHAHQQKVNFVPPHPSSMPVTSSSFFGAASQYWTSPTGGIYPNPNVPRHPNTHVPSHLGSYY
In short: (§1)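 Human transcription factors were made in yeast as GST fusions, captured on glutathione beads and barcoded with DNA. With a tag-only sample included, the pool was incubated with 200 nmole of a random double-stranded 16-mer DNA library in Tris/NaCl/DTT/glycerol buffer at room temperature for 30 min, then crosslinked with 0.1% formaldehyde after washing, ligated by proximity, amplified and sequenced. For binding signal, each hexamer's read frequency for a factor is divided by its frequency for the tag-only sample.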

ELK1 = molecular target: T2, ELK1 (Homo sapiens, UniProt P19419 1-428)
T2 sequence: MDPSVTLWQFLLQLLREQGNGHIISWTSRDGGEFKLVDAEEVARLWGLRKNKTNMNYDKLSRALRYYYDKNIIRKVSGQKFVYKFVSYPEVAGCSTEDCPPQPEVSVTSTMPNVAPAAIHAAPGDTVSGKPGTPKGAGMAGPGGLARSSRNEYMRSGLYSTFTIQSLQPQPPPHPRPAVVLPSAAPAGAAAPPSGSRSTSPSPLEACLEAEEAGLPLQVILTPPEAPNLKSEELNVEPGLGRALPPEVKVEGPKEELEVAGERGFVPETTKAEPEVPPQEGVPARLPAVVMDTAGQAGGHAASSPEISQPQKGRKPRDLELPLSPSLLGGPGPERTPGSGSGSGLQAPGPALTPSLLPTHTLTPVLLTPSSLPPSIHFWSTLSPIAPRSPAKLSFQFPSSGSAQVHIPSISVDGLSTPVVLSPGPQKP
In short: as §1

GABPA = molecular target: T3, GABPA (Homo sapiens, UniProt Q06546 1-454)
T3 sequence: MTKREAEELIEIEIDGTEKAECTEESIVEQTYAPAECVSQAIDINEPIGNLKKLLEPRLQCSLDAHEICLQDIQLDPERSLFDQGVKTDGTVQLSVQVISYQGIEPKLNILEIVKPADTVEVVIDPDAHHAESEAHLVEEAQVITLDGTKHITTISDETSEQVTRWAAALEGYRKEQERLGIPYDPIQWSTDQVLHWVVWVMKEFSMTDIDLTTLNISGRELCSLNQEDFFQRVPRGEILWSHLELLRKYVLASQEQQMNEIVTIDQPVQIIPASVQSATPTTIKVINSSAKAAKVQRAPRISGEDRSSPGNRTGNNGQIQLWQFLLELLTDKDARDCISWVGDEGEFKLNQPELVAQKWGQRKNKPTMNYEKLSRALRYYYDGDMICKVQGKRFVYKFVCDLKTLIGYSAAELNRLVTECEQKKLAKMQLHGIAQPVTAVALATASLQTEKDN
In short: as §1

ERG = molecular target: T4, ERG (Homo sapiens, UniProt P11308 1-479)
T4 sequence: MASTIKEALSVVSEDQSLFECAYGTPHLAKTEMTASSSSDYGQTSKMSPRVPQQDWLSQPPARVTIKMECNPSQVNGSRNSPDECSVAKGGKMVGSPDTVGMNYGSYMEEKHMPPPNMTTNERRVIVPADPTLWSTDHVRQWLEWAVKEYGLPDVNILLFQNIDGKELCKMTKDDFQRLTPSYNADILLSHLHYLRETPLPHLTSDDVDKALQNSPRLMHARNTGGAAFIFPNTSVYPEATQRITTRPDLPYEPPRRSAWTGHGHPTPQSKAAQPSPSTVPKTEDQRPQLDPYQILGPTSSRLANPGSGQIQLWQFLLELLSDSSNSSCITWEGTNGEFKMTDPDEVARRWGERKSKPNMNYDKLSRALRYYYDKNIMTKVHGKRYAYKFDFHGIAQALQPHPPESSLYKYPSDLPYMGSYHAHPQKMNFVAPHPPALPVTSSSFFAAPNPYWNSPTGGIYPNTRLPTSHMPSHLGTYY
In short: as §1

ELF1 = ELF1 (Homo sapiens, UniProt P32519 1-619)
Sequence of ELF1 (P32519 whole entry): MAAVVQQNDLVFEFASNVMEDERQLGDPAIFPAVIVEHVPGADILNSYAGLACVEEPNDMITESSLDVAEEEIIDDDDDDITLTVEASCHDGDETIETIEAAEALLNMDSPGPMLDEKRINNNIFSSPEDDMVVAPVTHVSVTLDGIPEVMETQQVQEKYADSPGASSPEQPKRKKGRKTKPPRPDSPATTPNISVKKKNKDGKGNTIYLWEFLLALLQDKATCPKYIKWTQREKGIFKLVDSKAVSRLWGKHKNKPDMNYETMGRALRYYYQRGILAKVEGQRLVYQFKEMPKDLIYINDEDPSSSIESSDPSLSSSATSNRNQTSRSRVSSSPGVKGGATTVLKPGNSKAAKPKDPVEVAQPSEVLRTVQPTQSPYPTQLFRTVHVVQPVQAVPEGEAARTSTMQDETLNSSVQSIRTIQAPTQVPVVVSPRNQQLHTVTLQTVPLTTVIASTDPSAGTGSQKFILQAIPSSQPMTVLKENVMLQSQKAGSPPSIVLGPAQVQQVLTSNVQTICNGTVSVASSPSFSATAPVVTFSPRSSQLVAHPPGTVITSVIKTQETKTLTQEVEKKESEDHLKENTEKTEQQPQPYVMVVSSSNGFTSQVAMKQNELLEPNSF
In short: as §1

EHF = molecular target: T5, EHF (Homo sapiens, UniProt Q9NZC4 1-300)
T5 sequence: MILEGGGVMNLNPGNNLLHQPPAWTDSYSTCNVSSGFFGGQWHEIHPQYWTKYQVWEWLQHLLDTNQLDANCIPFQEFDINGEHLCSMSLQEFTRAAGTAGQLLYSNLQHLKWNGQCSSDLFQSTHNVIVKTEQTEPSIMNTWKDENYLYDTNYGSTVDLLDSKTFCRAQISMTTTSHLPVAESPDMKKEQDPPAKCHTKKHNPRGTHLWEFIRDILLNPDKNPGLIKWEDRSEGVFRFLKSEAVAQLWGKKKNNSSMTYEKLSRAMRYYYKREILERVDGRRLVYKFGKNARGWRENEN
In short: as §1

SPI1 = SPI1 (Homo sapiens, UniProt P17947 1-270)
In short: as §1

SPIB = SPIB (Homo sapiens, UniProt Q01892 1-262)
Sequence of SPIB (Q01892 whole entry): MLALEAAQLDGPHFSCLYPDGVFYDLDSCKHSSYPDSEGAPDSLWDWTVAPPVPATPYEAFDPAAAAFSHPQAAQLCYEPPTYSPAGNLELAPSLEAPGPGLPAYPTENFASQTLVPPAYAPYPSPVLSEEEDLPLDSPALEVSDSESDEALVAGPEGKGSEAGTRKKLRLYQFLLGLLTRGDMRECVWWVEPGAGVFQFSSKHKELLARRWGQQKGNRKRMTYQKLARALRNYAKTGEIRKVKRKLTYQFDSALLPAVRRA
In short: as §1

ELK3 = molecular target: T6, ELK3 (Homo sapiens, UniProt P41970 1-407)
T6 sequence: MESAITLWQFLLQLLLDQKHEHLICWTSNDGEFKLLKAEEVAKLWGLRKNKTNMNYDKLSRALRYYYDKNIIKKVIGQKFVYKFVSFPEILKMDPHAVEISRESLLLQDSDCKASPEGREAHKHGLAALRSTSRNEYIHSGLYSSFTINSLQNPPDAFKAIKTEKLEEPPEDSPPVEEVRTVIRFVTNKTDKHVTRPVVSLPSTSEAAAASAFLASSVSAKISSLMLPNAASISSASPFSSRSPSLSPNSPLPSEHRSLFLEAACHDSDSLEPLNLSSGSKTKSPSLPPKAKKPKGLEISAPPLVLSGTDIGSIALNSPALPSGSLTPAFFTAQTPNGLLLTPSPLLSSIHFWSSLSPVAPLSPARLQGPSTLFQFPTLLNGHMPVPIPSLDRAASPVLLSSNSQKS
In short: as §1

| Sequence | binding signal (FLI1) | binding signal (ELK1) | binding signal (GABPA) | binding signal (ERG) | binding signal (ELF1) | binding signal (EHF) | binding signal (SPI1) | binding signal (SPIB) | binding signal (ELK3) |
| --- | --- | --- | --- | --- | --- | --- | --- | --- | --- |
| CCTGCT | 1.46 fold enrichment (6-mer frequency, TF over GST control) | 1.72 fold enrichment (6-mer frequency, TF over GST control) | 1.46 fold enrichment (6-mer frequency, TF over GST control) | 1.65 fold enrichment (6-mer frequency, TF over GST control) | 1.61 fold enrichment (6-mer frequency, TF over GST control) | 1.61 fold enrichment (6-mer frequency, TF over GST control) | 1.78 fold enrichment (6-mer frequency, TF over GST control) | 1.59 fold enrichment (6-mer frequency, TF over GST control) | 1.61 fold enrichment (6-mer frequency, TF over GST control) |
| GTATCT | 1.23 fold enrichment (6-mer frequency, TF over GST control) | 1.19 fold enrichment (6-mer frequency, TF over GST control) | 1.17 fold enrichment (6-mer frequency, TF over GST control) | 1.14 fold enrichment (6-mer frequency, TF over GST control) | 1.18 fold enrichment (6-mer frequency, TF over GST control) | 1.09 fold enrichment (6-mer frequency, TF over GST control) | 1.1 fold enrichment (6-mer frequency, TF over GST control) | 1.25 fold enrichment (6-mer frequency, TF over GST control) | 1.09 fold enrichment (6-mer frequency, TF over GST control) |
| ACCTTT | 1.52 fold enrichment (6-mer frequency, TF over GST control) | 1.33 fold enrichment (6-mer frequency, TF over GST control) | 1.47 fold enrichment (6-mer frequency, TF over GST control) | 1.38 fold enrichment (6-mer frequency, TF over GST control) | 1.47 fold enrichment (6-mer frequency, TF over GST control) | 1.38 fold enrichment (6-mer frequency, TF over GST control) | 1.49 fold enrichment (6-mer frequency, TF over GST control) | 1.45 fold enrichment (6-mer frequency, TF over GST control) | 1.35 fold enrichment (6-mer frequency, TF over GST control) |
| GCTTTC | 1.27 fold enrichment (6-mer frequency, TF over GST control) | 1.22 fold enrichment (6-mer frequency, TF over GST control) | 1.3 fold enrichment (6-mer frequency, TF over GST control) | 1.28 fold enrichment (6-mer frequency, TF over GST control) | 1.32 fold enrichment (6-mer frequency, TF over GST control) | 1.34 fold enrichment (6-mer frequency, TF over GST control) | 1.28 fold enrichment (6-mer frequency, TF over GST control) | 1.27 fold enrichment (6-mer frequency, TF over GST control) | 1.38 fold enrichment (6-mer frequency, TF over GST control) |
| TGTTAA | 1.11 fold enrichment (6-mer frequency, TF over GST control) | 1.15 fold enrichment (6-mer frequency, TF over GST control) | 1.17 fold enrichment (6-mer frequency, TF over GST control) | 1.11 fold enrichment (6-mer frequency, TF over GST control) | 1.09 fold enrichment (6-mer frequency, TF over GST control) | 1.03 fold enrichment (6-mer frequency, TF over GST control) | 1.07 fold enrichment (6-mer frequency, TF over GST control) | 1.13 fold enrichment (6-mer frequency, TF over GST control) | 1.15 fold enrichment (6-mer frequency, TF over GST control) |
| TAGTTA | 1.19 fold enrichment (6-mer frequency, TF over GST control) | 1.2 fold enrichment (6-mer frequency, TF over GST control) | 1.2 fold enrichment (6-mer frequency, TF over GST control) | 1.12 fold enrichment (6-mer frequency, TF over GST control) | 1.11 fold enrichment (6-mer frequency, TF over GST control) | 1.12 fold enrichment (6-mer frequency, TF over GST control) | 1.09 fold enrichment (6-mer frequency, TF over GST control) | 1.19 fold enrichment (6-mer frequency, TF over GST control) | 1.12 fold enrichment (6-mer frequency, TF over GST control) |
| TTTCAT | 1.11 fold enrichment (6-mer frequency, TF over GST control) | 1.09 fold enrichment (6-mer frequency, TF over GST control) | 1.22 fold enrichment (6-mer frequency, TF over GST control) | 1.15 fold enrichment (6-mer frequency, TF over GST control) | 1.18 fold enrichment (6-mer frequency, TF over GST control) | 1.17 fold enrichment (6-mer frequency, TF over GST control) | 1.14 fold enrichment (6-mer frequency, TF over GST control) | 1.22 fold enrichment (6-mer frequency, TF over GST control) | 1.15 fold enrichment (6-mer frequency, TF over GST control) |
